Rows were chosen to be rich in hits. Some 2.8% of all compounds tested hit in one or more screens of this group.
KDM5B inhibitor: Primary screen for KDM5B Histone Demethylases FDH-coupled qHTS | 220,000 tested, 2.6% active | AID 1347165, 2019 | Potency, µM (series often up to 57.7 µM), actives largely listed as inhibitors | KDM5B demethylase, FDH-coupled NADH fluorescence (FDH is formaldehyde dehydrogenase) | Lysine-specific demethylase 5B (Homo sapiens), Q9UGL1; active = well fitted inhibition curve with a large enough effect; inconclusive = small, poorly fitted or top-dose-only effect; inactive = no such curve, though single readings can be large or run the other way; also: potency is read from the fitted curve at half-maximal effect; 0% is about no effect; nearly all actives have a fitted effect of over 70% in size
Target sequence (Q9UGL1 whole entry, looked up): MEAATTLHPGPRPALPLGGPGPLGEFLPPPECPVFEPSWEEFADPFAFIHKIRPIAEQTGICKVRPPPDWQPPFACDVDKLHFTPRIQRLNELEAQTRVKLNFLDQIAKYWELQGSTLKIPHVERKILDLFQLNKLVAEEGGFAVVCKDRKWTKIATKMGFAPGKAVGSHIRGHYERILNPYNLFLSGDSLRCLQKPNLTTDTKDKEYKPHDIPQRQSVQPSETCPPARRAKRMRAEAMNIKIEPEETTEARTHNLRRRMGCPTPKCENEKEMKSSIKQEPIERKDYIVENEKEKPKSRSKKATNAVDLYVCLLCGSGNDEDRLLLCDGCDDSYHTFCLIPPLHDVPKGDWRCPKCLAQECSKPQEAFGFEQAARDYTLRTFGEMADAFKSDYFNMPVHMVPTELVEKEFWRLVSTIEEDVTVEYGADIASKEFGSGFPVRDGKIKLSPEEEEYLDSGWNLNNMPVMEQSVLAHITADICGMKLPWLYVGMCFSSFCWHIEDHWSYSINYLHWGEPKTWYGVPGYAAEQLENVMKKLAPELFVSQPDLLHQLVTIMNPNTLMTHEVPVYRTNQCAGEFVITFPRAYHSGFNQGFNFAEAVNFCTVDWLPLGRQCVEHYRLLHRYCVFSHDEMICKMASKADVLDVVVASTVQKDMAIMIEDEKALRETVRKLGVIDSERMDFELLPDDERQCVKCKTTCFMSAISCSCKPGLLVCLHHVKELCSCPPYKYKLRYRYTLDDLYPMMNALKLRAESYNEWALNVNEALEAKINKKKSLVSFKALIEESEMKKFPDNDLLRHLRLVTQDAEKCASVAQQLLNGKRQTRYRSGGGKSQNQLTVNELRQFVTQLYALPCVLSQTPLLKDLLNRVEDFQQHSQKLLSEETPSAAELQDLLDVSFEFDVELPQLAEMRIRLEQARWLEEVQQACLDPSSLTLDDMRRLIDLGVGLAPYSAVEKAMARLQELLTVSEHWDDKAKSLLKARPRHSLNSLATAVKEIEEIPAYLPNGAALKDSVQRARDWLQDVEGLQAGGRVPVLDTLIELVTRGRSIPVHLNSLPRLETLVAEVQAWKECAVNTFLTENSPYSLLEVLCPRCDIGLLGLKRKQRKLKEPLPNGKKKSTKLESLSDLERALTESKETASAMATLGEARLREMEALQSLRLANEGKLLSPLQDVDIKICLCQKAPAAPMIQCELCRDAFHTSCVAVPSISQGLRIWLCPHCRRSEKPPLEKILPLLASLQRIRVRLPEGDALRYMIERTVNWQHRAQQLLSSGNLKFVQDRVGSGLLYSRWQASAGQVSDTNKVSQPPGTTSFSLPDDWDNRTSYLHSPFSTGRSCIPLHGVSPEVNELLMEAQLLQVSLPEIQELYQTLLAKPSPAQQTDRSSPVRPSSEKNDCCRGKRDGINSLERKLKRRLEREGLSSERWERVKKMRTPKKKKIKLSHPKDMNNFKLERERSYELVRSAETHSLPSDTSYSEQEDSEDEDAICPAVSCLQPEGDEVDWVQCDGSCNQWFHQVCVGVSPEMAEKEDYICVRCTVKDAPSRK
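Here, H3K4me3 peptide (12.5 µM in substrate mix) is demethylated by KDM5BΔAP, 200 nM final, after 10 min compound exposure. Formaldehyde product is coupled through FDH (0.25 U/mL in mix) to NADH fluorescence; 30-min ΔRFU feeds dose-response curves.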
IP6K1 inh: Primary qHTS assay for small molecule inhibitors of Inositol hexaphosphate kinase 1 (IP6K1); Inositol hexakisphosphate kinase 1 (Homo sapiens), Q92551; IP6K1 kinase, ADP-Glo luminescence, 2 h; stronger effect = lower value; activity change, % (series mostly up to about 58 µM); 140,000 tested, 0.81% active; AID 1645851, 2021; in the data active = activity change below about -25%; also: % is scaled to controls: 0 for no effect and ±100 for the full control effect
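ADP-Glo luminescence measures ADP made by human IP6K1 during a 2 h RT reaction with ATP/IP6 (mix at 1.3 mM/130 uM); top library doses 57.5 and 19.1 uM final.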
* = called active by the depositor; i = inactive; ? = inconclusive; . = no result given.

SMILES	KDM5B inhibitor	IP6K1 inh
O=[N+]([O-])C=C(c1ccccc1)c1ccccc1	i	.
O=C1COc2ccc(-c3ccncc3)nc2CN1Cc1ccc(F)cc1	25.1µM*	-8.5
CC(C)c1nc(N2CCN(C(=O)C(=O)NCCCO)CC2)c(C#N)c2c1CCCC2	i	.
Cc1cccc(CC(=O)N2CCc3c(nc4cc[nH]n4c3=O)C2)c1	31.6µM*	10.4
N#Cc1cccc(NC(=O)O[C@@H]2CO[C@H]3[C@@H]2OC[C@@H]3Nc2nccc(-c3cccc(F)c3)n2)c1	6.31µM*	2.2
O=C(NCC(c1ccco1)N1CCCC1)c1cc2ccccc2oc1=O (stereo unspecified)	i	.
COc1ccc(-c2noc(-c3ccc(N4CCOCC4)c([N+](=O)[O-])c3)n2)cc1	i	5.5
Cc1ccc(C(=O)N2CCC(N3CCCC3=O)CC2)cc1	i	-9.2
CN1Cc2cccn2CC1CNC(=O)Nc1cccc(F)c1 (stereo unspecified)	?	13.4
N[C@@H](Cc1cc(I)c(Oc2ccc(O)c(I)c2)c(I)c1)C(=O)O	.	-33.6*
COc1cccc(C(=O)N2CCCC3(C2)Nc2cccnc2NC3=NCc2ccccc2)c1 (stereo unspecified)	28.2µM*	-2.9
COC(=O)c1sccc1NC(=O)N1CCCC1c1noc(COc2ccc(F)cc2)n1 (stereo unspecified)	31.6µM*	7.4
O=C(CCNc1c(-c2cccc(F)c2)nc2cnccn12)N1CCCC1	28.2µM*	7.5
CCc1cc2c(C)cc(=O)oc2cc1OCC(=O)c1ccc(OC)cc1	i	.
O=C1CSC(c2cccc(C(F)(F)F)c2)N1c1cc(Cl)cc(Cl)c1 (stereo unspecified)	i	.
Cn1ncc(N2CCC(C(=O)NCC3CCN(Cc4cccc(F)c4)CC3)C2)cc1=O (stereo unspecified)	i	2.1
Cc1ccc(C(=O)N2CCN(c3ccc4nnc(-c5ccccc5)n4n3)CC2)cc1	.	4.1
COc1ccccc1Nc1ccnc(N2CCN(C(=O)c3ccccc3F)CC2)n1	.	13.2
CCC(C)c1ccc(NC(=O)c2ccc(SC)cc2OC)cc1 (stereo unspecified)	i	.
CCN(c1ccccc1)S(=O)(=O)c1ccc(C(=O)OC2CCCCC2=O)cc1 (stereo unspecified)	i	.
O=C(Nc1ccc2cn[nH]c2c1)c1ccc2c(c1)OCCN(c1ccccc1)C2	31.6µM*	6.1
CN1CCOc2c(C(=O)NCc3cccnc3)cc(-c3ccc(CO)cc3)cc21	39.8µM*	-11.1
O=C(C1CCCN1[S+](=O)([O-])c1ccccc1)N1CCC(c2nc3ccncc3[nH]2)CC1 (stereo unspecified)	.	18.2
CCc1ccc(C(=O)COC(=O)C(NC(=O)c2ccccc2C)C(C)C)cc1 (stereo unspecified)	i	.
Cc1ccc(-c2cn3c(n2)CO[C@@H](CNS(C)(=O)=O)C3)cc1	39.8µM*	2.8
SMILES	KDM5B inhibitor	IP6K1 inh
N#Cc1nc(COc2ccccc2)oc1NCCc1ccccc1	i	.
Cc1ccc2nc(Nc3ccccc3C)cc(C)c2c1	i	.
COc1ccc(-c2nccn3cc(C(=O)O)nc23)cc1	28.2µM*	-10.2
CC(C)(C)c1ccc(C(=O)Nc2nc3c(s2)C[C@@H]2[C@](C)(CO)[C@H](O)CC[C@@]2(C)[C@@H]3CC(=O)N2CCC(C(N)=O)CC2)cc1	i	7.2
Fc1ccc(CN2Cc3[nH]cnc3C[C@H]2c2nc(-c3ccc(F)c(Cl)c3)no2)cc1	35.5µM*	-8.4
COc1ccc(C(=O)Nc2ccc(-c3noc([C@@H]4CCCN4Cc4ccc(Cl)cc4)n3)cn2)cc1	31.6µM*	-11.3
c1ccc(-c2ccnc3nc(C4CC4)nn23)cc1	28.2µM*	6.9
CCc1noc(-c2cccn3c(CNC(=O)c4ccc(Cl)cc4)nnc23)n1	?	8.9
Cc1nc2ccc(C(=O)Oc3cccc4cccnc34)cc2nc1C	i	.
CCNC(=O)NC(=O)CN(CC)CC(C)C(=O)OC (stereo unspecified)	i	.
Cc1cc(=O)n(CC(=O)NCc2ccc(F)cc2)c(N2CCc3ccccc3C2)n1	i	5.4
CC(=O)N1CCC(C(=O)N2CCN3C(=O)c4cc(-c5ccc6c(c5)OCO6)ccc4NC(=O)[C@H]3C2)CC1	?	-0.6
c1ccc(-c2noc(-c3nc(-c4ccc5c(c4)OCO5)no3)n2)cc1	i	4.2
COc1ccc(C(=O)N2CCC(N3C(=O)c4c(c(C)nn4-c4ccccc4)C3C)CC2)cc1 (stereo unspecified)	.	3.1
Cn1ncc2c(C(=O)N3CCCCC3)cc(-c3ccccc3F)nc21	.	1.2
CC(Cc1ccco1)NC(=O)CCC1CCCO1 (stereo unspecified)	i	.
COc1ccc(-c2nccn3cc(C(=O)NCc4cccnc4)nc23)cc1	20µM*	19.3
Cc1ccc(C2Cn3nnc(-c4noc(-c5cccc(N(C)C)c5)n4)c3CO2)cc1 (stereo unspecified)	22.4µM*	-11.0
O=C(COc1ccccc1)N1CC2CC(C1)[C@H]1CCCC(=O)N1C2 (stereo partly specified)	i	20.3
COC1CCCN(C(=O)c2cc(-c3ccc(F)cc3)cc3ncn(C)c23)C1 (stereo unspecified)	?	8.0
CC(=O)Nc1ccc(S(=O)(=O)N[C@H]2CO[C@H]3[C@@H]2OC[C@@H]3Nc2nccc(-c3cccs3)n2)cc1	25.1µM*	2.4
CCC(=O)N1CCN(c2ccc(Cl)cc2NC(=O)c2ccccc2Br)CC1	i	.
Cc1noc2c(-c3ccc(N4CCOCC4)cc3)cc(-c3cccnc3)nc12	?	-0.1
Cc1cn2nc(C(=O)NC(C)c3ccccc3)cc2c(N2CCSCC2)n1 (stereo unspecified)	?	-3.2
Nc1nc(-c2cc3c4c(c2)CC(=O)N4CCC3)cs1	i	.
SMILES	KDM5B inhibitor	IP6K1 inh
CO[C@H]1C(=O)N(C2CCN(C(=O)c3cccc4[nH]ccc34)CC2)[C@H]1c1ccncc1	25.1µM*	25.4
COCc1nc2nccc(-c3ccc(OC)cc3)n2n1	i	-11.9
CCCOc1ccc(C(=O)N2C[C@H](c3cccc(OC)c3)[C@@H](N)C2)cc1Cl	i	6.0
COc1cc(OC)cc(-c2nc(C3CC(=O)N(c4ccc(C)cc4)C3)no2)c1 (stereo unspecified)	31.6µM*	0.0
COc1ccc(S(=O)(=O)N2C[C@@H]3C[C@H](C2)c2ccc(-c4ccc(OC(F)(F)F)cc4)c(=O)n2C3)cc1	28.2µM*	-2.5
COc1ccc(-c2ccc3c(c2)C(=O)N2CCN(C(=O)C4CCCCC4)C[C@@H]2C(=O)N3)cc1	?	-8.1
CCCc1c(C)nc2ncnn2c1Nc1ccc(C)c(C)c1	i	.
Cc1cccc(CCNC(=O)c2cnc3c(C)cccn3c2=O)c1	?	7.8
C/C(=N/Nc1ccc(S(=O)(=O)Nc2ccccc2)cc1[N+](=O)[O-])c1ccccn1	i	.
CCc1ccc(CNC(=O)c2cc3c(N4CCCC4)nc(C)cn3n2)cc1	25.1µM*	-9.8
Cc1noc(C)c1C(=O)N[C@@H]1CN(c2ncccn2)C[C@H]1CN(C)C	31.6µM*	14.3
Cc1nn(-c2ccccc2)c2c1C(C1CC1)N(CC1CN(C(=O)c3ccc(Cl)cc3)C1)C2=O (stereo unspecified)	.	12.5

High-throughput results deposited in PubChem BioAssay by National Center for Advancing Translational Sciences (NCATS).
